# In PubChem BioAssay:
# Measured potencies and affinities stand elsewhere. Calls of active or inactive are those of the source.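 The calls were made as follows: active = a fitted half-maximal concentration no higher than twice the top valid tested dose, with signal falling as cells die; inconclusive = flat curve between -70% and -30%, or poor fit; inactive = the rest, including signal rising instead of falling.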
# Experiment: HeLa cell cytotoxicity, dose response, cytotoxicity control, ATP luminescence, cherry-pick samples (AID 687004);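 also: 0% = neutral control median and -100% = staurosporine 10 µM control median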
# Conditions: HeLa viability, ATP luminescence (CellTiter-Glo), 48 h; series mostly up to 26 µM; activity change, negative = cytotoxicity: at the top concentration
row,Structure (SMILES),"activity change, negative = cytotoxicity"
1,C[C@@H](O)C#Cc1ccc([C@@H]2[C@H]3CN(CC4CC4)CCCCN3[C@H]2CO)cc1,17.6% (inactive)
2,CCS(=O)(=O)NCC[C@@H]1CC[C@@H](NS(=O)(=O)c2cccc(F)c2)[C@@H](CO)O1,4.14% (inactive)
3,CCCNC(=O)N1[C@@H](CO)[C@@H](c2ccc(-c3ccccc3)cc2)[C@@H]1CNC(C)=O,0.432% (inactive)
4,C/C=C/c1ccc([C@H]2[C@@H](C#N)N(S(=O)(=O)c3cccc(F)c3)[C@H]2CO)cc1,1.51% [at 23.5 µM] (inactive)
5,COc1ccccc1C#Cc1ccc2c(c1)O[C@@H](CN(C)C(C)=O)[C@@H](C)CN([C@H](C)CO)S2(=O)=O,-6.3% (inactive)
6,C[C@@H]1CN([C@@H](C)CO)C(=O)c2cc(/C=C/c3ccccc3)cnc2O[C@@H]1CN(C)S(C)(=O)=O,25.6% (inactive)
7,Cc1cc(C)c(NC(=O)C2CCCCN2C)c(C)c1 (stereo not drawn),3.11% (inactive)
8,CO[C@H]1CN(C)C(=O)c2cc(NS(=O)(=O)c3ccc(C)cc3)ccc2OC[C@@H](C)N(C(=O)NC(C)C)C[C@@H]1C,12.2% (inactive)
9,COc1ccc(CNC(=O)C[C@H]2CC[C@H]3[C@@H](COc4ccc(NC(=O)C5CC5)cc4C(=O)N3C)O2)cc1,7.07% (inactive)
10,O=C(Cc1cccs1)N1CCN(c2ccccc2)CC1,22.1% [at 42 µM] (inactive)
11,Cc1noc(C)c1S(=O)(=O)Nc1ccc2c(c1)CC(=O)N([C@@H](C)CO)C[C@@H](C)[C@@H](CN(C)S(=O)(=O)c1cccs1)O2,9.08% [at 23.5 µM] (inactive)
12,C[C@@H]1CN([C@@H](C)CO)C(=O)c2cc(NC(=O)C3CCCCC3)ccc2O[C@@H](C)CCCCO[C@@H]1CN(C)C(=O)NC1CCCCC1,17.1% (inactive)
13,O=C(C[C@H]1CC[C@H]2[C@@H](COC[C@H](O)CN2Cc2cccc(Cl)c2)O1)Nc1nccs1,-2.96% (inactive)
